What all share (experiment): HT-SELEX; 20 mM HEPES pH 7, 140 mM KCl, 5 mM NaCl, 1 mM K2HPO4, 2 mM MgSO4, 100 uM EGTA, ZnSO4, 0.1% Tween20; room temperature, 1 h; high values mean tight binding
Holding throughout (details): protein: ivt; tags: eGFP (N-terminal); dsDNA, one strand shown

The target in one test is ZNF721 full-length (Homo sapiens, UniProt Q8TF20-2 1-923). In a few lines:
(§1)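 Tagged transcription factor, expressed in HEK293 lysate or cell-free extract as a full-length protein or DNA-binding-domain fragment, was held on beads. It bound a randomized 40-base DNA library during 1 h at room temperature in low-stringency HEPES/KCl buffer with Tween20. Eluted DNA went through successive PCR cycles and Illumina sequencing of ~3 million 60 bp reads per sample. A higher relative k-mer count in the selected reads denotes tighter binding.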

A further test addresses ZNF721 DBD1 (Homo sapiens, UniProt Q8TF20-2 29-461). In a few lines: as §1
A further test addresses ZNF721 DBD2 (Homo sapiens, UniProt Q8TF20-2 395-923). The gist of the method: as §1

ZNF721 DBD2, sequence (Q8TF20 383-911): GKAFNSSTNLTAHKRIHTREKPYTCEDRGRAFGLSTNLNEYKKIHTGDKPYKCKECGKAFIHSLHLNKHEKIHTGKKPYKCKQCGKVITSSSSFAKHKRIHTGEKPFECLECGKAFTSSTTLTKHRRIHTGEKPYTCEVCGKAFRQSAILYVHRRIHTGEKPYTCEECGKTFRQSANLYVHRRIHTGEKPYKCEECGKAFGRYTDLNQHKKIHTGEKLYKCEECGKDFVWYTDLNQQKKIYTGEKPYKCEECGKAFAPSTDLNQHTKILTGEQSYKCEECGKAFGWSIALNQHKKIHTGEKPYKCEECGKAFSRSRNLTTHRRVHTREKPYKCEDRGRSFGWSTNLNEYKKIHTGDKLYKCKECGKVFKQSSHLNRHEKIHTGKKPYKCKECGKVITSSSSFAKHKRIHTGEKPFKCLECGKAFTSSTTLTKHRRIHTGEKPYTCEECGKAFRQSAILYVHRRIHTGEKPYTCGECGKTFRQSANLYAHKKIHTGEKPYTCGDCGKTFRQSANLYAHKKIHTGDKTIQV
ZNF721 full-length, sequence (Q8TF20 other isoform, or with tags, fused parts or gaps): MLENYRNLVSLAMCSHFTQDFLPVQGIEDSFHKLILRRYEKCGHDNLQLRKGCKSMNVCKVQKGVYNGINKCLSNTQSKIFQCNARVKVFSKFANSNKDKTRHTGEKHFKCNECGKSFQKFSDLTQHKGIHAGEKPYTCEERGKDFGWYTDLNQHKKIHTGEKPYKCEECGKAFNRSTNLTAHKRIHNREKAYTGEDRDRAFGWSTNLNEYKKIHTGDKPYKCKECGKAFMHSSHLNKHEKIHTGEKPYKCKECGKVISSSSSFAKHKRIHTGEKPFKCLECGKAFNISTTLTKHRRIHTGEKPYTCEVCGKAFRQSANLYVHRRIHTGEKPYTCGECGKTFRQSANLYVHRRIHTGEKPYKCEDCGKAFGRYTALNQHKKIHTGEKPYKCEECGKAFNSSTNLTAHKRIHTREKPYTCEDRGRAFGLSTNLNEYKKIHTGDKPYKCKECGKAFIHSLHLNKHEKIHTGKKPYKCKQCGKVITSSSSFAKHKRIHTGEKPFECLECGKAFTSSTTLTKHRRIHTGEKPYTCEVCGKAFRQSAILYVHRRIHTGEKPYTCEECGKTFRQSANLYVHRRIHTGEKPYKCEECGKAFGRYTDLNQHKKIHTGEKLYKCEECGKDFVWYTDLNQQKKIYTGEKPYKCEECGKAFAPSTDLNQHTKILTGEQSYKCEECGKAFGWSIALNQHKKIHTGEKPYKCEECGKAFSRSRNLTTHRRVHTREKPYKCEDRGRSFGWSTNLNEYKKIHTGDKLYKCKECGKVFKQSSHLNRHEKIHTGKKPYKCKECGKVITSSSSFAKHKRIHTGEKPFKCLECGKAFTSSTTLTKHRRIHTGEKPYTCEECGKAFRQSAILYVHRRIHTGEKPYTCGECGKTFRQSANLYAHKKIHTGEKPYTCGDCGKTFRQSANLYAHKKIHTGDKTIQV
ZNF721 DBD1, sequence (Q8TF20 17-449): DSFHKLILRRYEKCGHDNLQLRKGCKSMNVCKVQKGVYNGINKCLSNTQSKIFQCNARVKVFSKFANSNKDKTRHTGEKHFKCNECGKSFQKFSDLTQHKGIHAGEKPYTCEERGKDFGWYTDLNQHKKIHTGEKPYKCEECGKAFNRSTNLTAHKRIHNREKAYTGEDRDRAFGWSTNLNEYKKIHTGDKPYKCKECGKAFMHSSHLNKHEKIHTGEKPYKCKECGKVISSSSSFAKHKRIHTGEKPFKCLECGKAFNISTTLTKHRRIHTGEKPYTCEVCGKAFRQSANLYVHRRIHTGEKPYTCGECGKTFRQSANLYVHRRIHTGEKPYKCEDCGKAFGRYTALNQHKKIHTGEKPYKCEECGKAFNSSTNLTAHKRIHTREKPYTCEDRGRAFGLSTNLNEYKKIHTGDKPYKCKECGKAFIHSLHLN

As for AGGATACACT, the binding signal in the test with ZNF721 full-length was determined as 0.17 relative 10-mer count; in the test with ZNF721 DBD1 it was 0.0907 relative 10-mer count; in the test with ZNF721 DBD2, 0.116 relative 10-mer count.

Take ACCCACCGCC: the figures for the binding signal with ZNF721 full-length, with ZNF721 DBD1 and with ZNF721 DBD2 were 0.114 relative 10-mer count, 0.00482 relative 10-mer count and 0.00455 relative 10-mer count, respectively.

As for CCCCACCATC, the binding signal in the test with ZNF721 full-length came to 0.111 relative 10-mer count; with ZNF721 DBD1 it was 0.00477 relative 10-mer count; in the test with ZNF721 DBD2, 0.00563 relative 10-mer count.

Turning to CAACAAAGCA, the binding signal is 0.126 relative 10-mer count with ZNF721 full-length, 0.00101 relative 10-mer count in the test with ZNF721 DBD1 and 0.145 relative 10-mer count in the test with ZNF721 DBD2.

Consider CCCCACCACG, for which the binding signal was found to be 0.11 relative 10-mer count in the test with ZNF721 full-length, 0.0039 relative 10-mer count with ZNF721 DBD1 and 0.00623 relative 10-mer count with ZNF721 DBD2.

Turning to CTCCCCCACC, the binding signal with ZNF721 full-length was 0.191 relative 10-mer count; with ZNF721 DBD1 it was 0.0104 relative 10-mer count; with ZNF721 DBD2, 0.00348 relative 10-mer count.

CCCCCTCCCC: the binding signal with ZNF721 full-length turned out to be 0.331 relative 10-mer count; in the test with ZNF721 DBD1, 0.0149 relative 10-mer count; in the test with ZNF721 DBD2 it was 0.00455 relative 10-mer count.

Regarding CCCACCTACC, the values for the binding signal with ZNF721 full-length, in the test with ZNF721 DBD1 and in the test with ZNF721 DBD2 were 0.111 relative 10-mer count, 0.00573 relative 10-mer count and 0.00659 relative 10-mer count, respectively.

Regarding CCAACCCACC, the binding signal in the test with ZNF721 full-length is 0.171 relative 10-mer count; in the test with ZNF721 DBD1 it was 0.00642 relative 10-mer count; with ZNF721 DBD2, 0.00395 relative 10-mer count.

As for CCGCCCCCAC, the binding signal with ZNF721 full-length turned out to be 0.178 relative 10-mer count; in the test with ZNF721 DBD1 it was 0.00821 relative 10-mer count; with ZNF721 DBD2, 0.0036 relative 10-mer count.

With CCCCGCCCCG, the binding signal in the test with ZNF721 full-length turned out to be 0.144 relative 10-mer count; in the test with ZNF721 DBD1, 0.00486 relative 10-mer count; with ZNF721 DBD2 it was 0.00348 relative 10-mer count.

In the case of GTGGGGTGGA, the binding signal with ZNF721 full-length came to 0.103 relative 10-mer count; with ZNF721 DBD1 it was 0.00573 relative 10-mer count; with ZNF721 DBD2 it was 0.00539 relative 10-mer count.

Consider CCACCACCCA, for which the binding signal in the test with ZNF721 full-length amounted to 0.222 relative 10-mer count; with ZNF721 DBD1, 0.0105 relative 10-mer count; with ZNF721 DBD2 it was 0.00671 relative 10-mer count.

For TCCCCCCCCA, the values for the binding signal with ZNF721 full-length, with ZNF721 DBD1 and with ZNF721 DBD2 were 0.116 relative 10-mer count, 0.005 relative 10-mer count and 0.00264 relative 10-mer count, respectively.

With CCCTGCCCCC, the figures for the binding signal with ZNF721 full-length, with ZNF721 DBD1 and with ZNF721 DBD2 were 0.166 relative 10-mer count, 0.00642 relative 10-mer count and 0.00264 relative 10-mer count, respectively.

Regarding ACCCCTCCCC, the binding signal in the test with ZNF721 full-length stood at 0.189 relative 10-mer count; in the test with ZNF721 DBD1, 0.00688 relative 10-mer count; with ZNF721 DBD2, 0.00216 relative 10-mer count.

In the case of GCCCCCGCCC, the binding signal with ZNF721 full-length amounted to 0.146 relative 10-mer count; with ZNF721 DBD1, 0.00527 relative 10-mer count; with ZNF721 DBD2 it was 0.00132 relative 10-mer count.

For the sequence CGCCCCACCC, the results for the binding signal with ZNF721 full-length, in the test with ZNF721 DBD1 and with ZNF721 DBD2 were 0.236 relative 10-mer count, 0.00844 relative 10-mer count and 0.00312 relative 10-mer count, respectively.

Consider ACCGCCACCC, for which the results for the binding signal in the test with ZNF721 full-length, with ZNF721 DBD1 and with ZNF721 DBD2 were 0.111 relative 10-mer count, 0.00335 relative 10-mer count and 0.00192 relative 10-mer count, respectively.

With AAGCGTCTCC, the binding signal in the test with ZNF721 full-length came to 0.163 relative 10-mer count; with ZNF721 DBD1 it was 0.084 relative 10-mer count; with ZNF721 DBD2 it was 0.0107 relative 10-mer count.

As to CCCACCCAGC, the binding signal with ZNF721 full-length came out at 0.106 relative 10-mer count; in the test with ZNF721 DBD1 it was 0.00307 relative 10-mer count; with ZNF721 DBD2, 0.003 relative 10-mer count.

Turning to CACCACCCCA, the results for the binding signal with ZNF721 full-length, with ZNF721 DBD1 and with ZNF721 DBD2 were 0.222 relative 10-mer count, 0.00803 relative 10-mer count and 0.00683 relative 10-mer count, respectively.

Turning to CACCCGCCCA, the binding signal amounted to 0.103 relative 10-mer count in the test with ZNF721 full-length, 0.00358 relative 10-mer count with ZNF721 DBD1 and 0.0024 relative 10-mer count with ZNF721 DBD2.

CCCCTCCGCC: the binding signal with ZNF721 full-length worked out at 0.167 relative 10-mer count; with ZNF721 DBD1, 0.00766 relative 10-mer count; with ZNF721 DBD2 it was 0.003 relative 10-mer count.

AGCGTACCCT: the figures for the binding signal with ZNF721 full-length, with ZNF721 DBD1 and in the test with ZNF721 DBD2 were 0.204 relative 10-mer count, 0.0586 relative 10-mer count and 0.165 relative 10-mer count, respectively.

Turning to CATACCCAAA, the results for the binding signal with ZNF721 full-length, with ZNF721 DBD1 and with ZNF721 DBD2 were 0.103 relative 10-mer count, 0.00583 relative 10-mer count and 0.0665 relative 10-mer count, respectively.

CACCCACCCA: the binding signal with ZNF721 full-length came out at 0.192 relative 10-mer count; with ZNF721 DBD1, 0.00835 relative 10-mer count; with ZNF721 DBD2, 0.00503 relative 10-mer count.

The values are drawn from PMC13541613, “GHT-SELEX demonstrates unexpectedly high intrinsic sequence specificity and complex DNA binding of many human transcription factors”.
